Pf growth 96h: inhibits malaria parasite growth, 96 h | P. falciparum luciferase reporter growth, 96 h | Potency, µM (titrated, usually from 28.7 µM), without a hit: at the top dose activity change, negative = inhibition, usual class: inhibitors | actives 6.9% (n = 320,000); note: potency is the fitted concentration of half-maximal effect
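Delayed-death screen, second-generation endpoint: infected erythrocytes, 2% hematocrit, 0.05% parasitemia final; 96 hours at 37 C, 5% CO2; luciferase detection reagent; luminescence decrease equals reduced growth.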
Pf growth 48h: inhibits P. falciparum growth in the first generation, 48 h; Potency, µM (highest dose often 28.7 µM), for inactives: at the top dose activity change, negative = inhibition, usual class: inhibitors; AID 504832; actives 5.9% (n = 310,000); P. falciparum luciferase growth in erythrocytes, 48 h; note: potency is the fitted concentration of half-maximal effect
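Parasite viability was followed by luminescence of a genomically integrated firefly luciferase. Cultures held 0.1% parasitemia at 2% hematocrit (final), incubated under 5% CO2 at 37 C.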
MARV entry inh: Marburg virus entry inhibition. Marburg virus pseudotyped entry inhibition, cell reporter. Potency, µM (series often up to 37.8 µM), for inactives: at the top dose activity change, negative = inhibition, most hits filed as inhibitors. actives 1.8% (n = 300,000); calls by dose curve; tested in HEK293 cells; note: potency is the fitted concentration of half-maximal effect
Lassa entry inh: Lassa virus entry inhibition; Potency, µM (doses to about 37.9 µM), inactives show at the highest dose activity change, negative = inhibition, most hits filed as inhibitors; Lassa virus pseudotype entry inhibition, cell reporter; actives 1.2% (n = 300,000); calls by dose curve; tested in HEK293 cells; note: potency is the fitted concentration of half-maximal effect; nearly all actives have a fitted effect of over 50% in size
HCV inh: HCV inhibition | Huh7.5.1 HCVcc-Cre infection, luciferase reporter, 44 h | Potency, µM (highest dose often 41.8 µM), without a hit: top-dose activity change, negative = inhibition, most hits filed as inhibitors | actives 3.4% (n = 340,000); note: potency is the fitted concentration of half-maximal effect
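Whole-lifecycle infectious HCVcc-Cre system; cells 1,000/well, compound then virus (~0.5 moi) added 4 h after plating, 44 h culture. Luciferase read 15 sec following 15 min substrate incubation, room temp.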
HCMV inh: blocks human cytomegalovirus replication; HFF cells, HCMV-luciferase reporter, 72 h; hits give low values; activity change, negative = inhibition, % at 57.5 µM; actives 4.5% (n = 410,000); in the data active = activity change below about -60%; inconclusive = no clear call, values can overlap the other calls; inactive = above about -39%
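Compounds were evaluated in HFFs infected with an HCMV luciferase reporter virus (MOI 1 PFU/cell). Luciferase in lysates collected 72 h post infection served as the replication measure.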
* hit, by the source's call; ? = inconclusive; · = no result shown; ! = not active in a repeat; [ ] = remark or other dose. Sampled rows, rich in hits. Any-hit rate of the full collection: about 14%. Unless noted, calls come from the whole dose curve; as a rule, active = well fitted inhibition curve with a large enough effect; inconclusive = small, poorly fitted or top-dose-only effect, or another doubt; inactive = no such curve, though single readings can be large or run the other way. % is set by controls: 0 for no effect and ±100 for the full control effect.

SMILES | Pf growth 96h | Pf growth 48h | MARV entry inh | Lassa entry inh | HCV inh | HCMV inh
Cc1ccc(NC(=O)C(Cc2ccccc2)NS(=O)(=O)c2ccc3c(c2)c(=O)n(C)c(=O)n3C)c(C)c1 (stereo not drawn) | · | · | 6.3%[46.1 µM] | 2.3%[46.1 µM] | · | -5.8
N#CCCN(C(=O)COC(=O)c1cc2ccccc2oc1=O)c1ccccc1 | 9.5% | 9.5% | ? | -0.3% | 22.7% | -10.0
CC(=O)Nc1cncc(-c2ccccc2F)n1 | · | · | · | · | · | -95.5*
C[C@@H]1O[C@H](C2CCCCC2)Cc2[nH][nH]c(=O)c21 | · | · | · | · | · | 7.4
Cc1ccc2c(c1)NC(c1cccnc1)=NC(c1ccc(F)cc1)=N2 | · | · | -20.9%[46.1 µM] | -1.4%[46.1 µM] | · | 3.5
Cc1ccc(CN(Cc2ccco2)C(=O)c2ccc(Cl)cc2)o1 | · | · | -26.1%[46.1 µM] | 2.6%[46.1 µM] | · | -22.8
CCCCc1ccc(Nc2cc(C)nc(-n3nc(C)cc3C)n2)cc1 | · | · | · | ? | · | -96.8*
Cc1ccc(N2CCN(C(=O)c3noc4c3COc3ccc(C)cc3-4)CC2)c(C)c1 | · | · | · | 29.9%[46.1 µM] | · | -6.0
CCCN1CCCc2cc(CN)ccc21 | 42.7% | 1.65µM* | -29.2% | ? | ? | ?
COC(=O)c1c(C)nn(-c2ccc(OC(F)(F)F)cc2)c1-c1snnc1C | 13.1µM* | ? | ? | ? | -10.8% | -19.8
Cc1ccc(-c2nc3c4ccccc4n(Cc4cccc(Cl)c4)c(=O)n3n2)cc1 | · | · | · | -2.0%[46.1 µM] | · | 40.6
CCCCNC(=O)Cn1c(=O)c2c(ncn2CC)n(Cc2ccccc2)c1=O | 13.1µM* | -2.4% | · | · | -2.9% | 15.8
COc1ccc2c(c1)c(N1CCCC1=O)c(C(=O)Nc1ccc(Cl)cc1C)n2C | · | · | · | -23.7%[46.1 µM] | · | 2.8
CCc1ccc(C(=O)Cn2ncc(Cl)c(Cl)c2=O)cc1 | 58.2% | 2.0% | ? | ? | ? | -106.9*
COc1cccc(Nc2nccc3[nH]c(-c4ccc(F)c(F)c4)nc23)c1 | · | · | · | · | · | -4.6
Cc1ccc(Nc2nc3nonc3[nH]c2=O)cc1C | 5.22µM* | 45.5% | ? | 9.4% | -6.9% | 34.4
Cc1ccccc1C1=NC(C)(CC(=O)NCCOc2ccccc2)ON1C (stereo not drawn) | · | · | · | · | · | -7.9
Cc1cccc(N2CCN(C(=O)c3ccc(CS(=O)c4cccc(Cl)c4)o3)CC2)c1C (stereo not drawn) | · | · | · | ? | · | -86.9*
COC(=O)c1c(NC(=O)Cc2ccccc2)sc2c1CCN(C(C)C)C2 | 33.7% | -8.0% | · | · | ? | -27.9
Cc1cccc(C)c1NC(=O)c1cc2sccc2n1Cc1ccc(F)cc1 | · | · | 6.8%[46.1 µM] | ? | · | ?
Cc1ccc(N(C(=O)c2nsc(Cl)c2Cl)C(C(=O)NC2CCCC2)c2ccc(O)cc2)cc1C (stereo not drawn) | 53.0% | ? | ? | 1.58µM* | ? | ?
CCCC(C)C(=O)Nc1nc(C)c(-c2csc(Nc3ccc(Cl)cc3)n2)s1 (stereo not drawn) | ? | ? | · | · | -6.8%[8.37 µM] | -80.1*
CC(C)(C)c1ccc(CC(=O)N2CCC2(C)C(=O)NS(=O)(=O)c2cccs2)cc1 (stereo not drawn) | · | · | · | · | · | -13.8
COc1ccc(CCC(C)NCc2ccc(Cl)c(Cl)c2)cc1 (stereo not drawn) | 6.57µM* | 9.3% | · | · | -1.2% | -9.2
O=[N+]([O-])c1ccc(N2CCCC2)nc1 | 38.6% | 41.6% | 2.5%[46.1 µM] | 20.8% | -0.5% | 38.6
O=C(Nc1ccc(C(=O)N2CCC(O)(c3ccc(Cl)c(C(F)(F)F)c3)CC2)cc1)c1ccc(Br)o1 | 13.1µM* | ? | · | · | -23.3% | ?
CS(=O)(=O)c1cccc(-c2csc(N3CCC(C(N)=O)CC3)n2)c1 | 0.4% | ? | · | · | · | 19.3
COc1ccc(S(=O)(=O)NC(=O)C2(C)CCN2C(=O)C2CCCCC2)cc1OC (stereo not drawn) | · | · | · | · | · | -10.2
CC1CCc2nc(NC(=O)CSc3nc4ccccc4o3)sc2C1 (stereo not drawn) | · | 289.6% | -25.6% | ? | 11.2µM* | -85.1*

Screening data as filed in PubChem.
